This note sets out measurements from PubChem BioAssay (EPA / NIEHS).

Assay [1] addresses human Retinoid X Receptor beta (RXRb), RXRB (gene 6257) (UniProt P28702). Nature of the assay: ATG_RXRb_TRANS: Attagene TRANS-FACTORIAL HepG2 Assay for human Retinoid X Receptor beta (RXRb) (AID 2283013; active = hit-call score of the fitted dose curve at least 0.9, where 1 is the maximum). The procedure, abridged: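 Readout is reporter transcript induction after 24 h dosing. It is measured by RT-PCR of total RNA followed by fluorescent capillary electrophoresis. HepG2 liver cells carry transfected multiple reporter units driven by an exogenous RXRb-Gal4 fusion; activity is relative to DMSO.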

Assay [2] deals with human Thyroid Receptor alpha (THRa1), THRA (gene 7067) (UniProt P10827). Nature of the assay: ATG_THRa1_TRANS: Attagene TRANS-FACTORIAL HepG2 Assay for human Thyroid Receptor alpha (THRa1) (AID 2283014; active = hit-call score of the fitted dose curve at least 0.9, where 1 is the maximum). The method in brief:
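Measured here is mRNA from a GAL4-UAS reporter in transfected HepG2 cells carrying a Gal4-fused receptor, 24 h post-dose. DMSO served as negative control and baseline.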

Read-out in assay [3]: E-selectin (Homo sapiens) (UniProt P16581)
Nature of the assay: BSK_3C_Eselectin: BioMAP Diversity Plus: 3C Assay for Eselectin Biomarker Activity (AID 2283015).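 Note: cell surface E-selectin protein quantified by ELISA 24 h after dosing.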 To be noted: primary human endothelial cells (HUVEC); actives raise or lower the signal. The procedure, abridged:
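Endpoint derived by bidirectional fitting against DMSO vehicle; signal is ELISA-detected E-selectin from primary HUVEC at 24 h post-dosing, with parallel SRB staining (0.1% SRB, 560 nm) flagging cytotoxicity.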

Read-out in assay [4]: Interleukin-1 alpha (IL1a), IL1A (gene 3552)
The assay is described as follows: BSK_BE3C_IL1a: BioMAP Diversity Plus: BE3C Assay for Interleukin-1 alpha (IL1a) Biomarker Activity (AID 2283016). The note with it: primary human bronchial epithelial cells; actives raise or lower the signal. The method in brief: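 IL-1a measured by ELISA after 24 h treatment of human primary bronchial epithelial cells, with gain or loss of signal fitted versus DMSO. Parallel cultures stained with SRB gauge overt cytotoxicity.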

Read-out in assay [5]: Monocyte Chemoattractant Protein-1 (MCP1), CCL2 (gene 6347)
The assay is described as follows: BSK_3C_MCP1: BioMAP Diversity Plus: 3C Assay for Monocyte Chemoattractant Protein-1 (MCP1) Biomarker Activity (AID 2283017). The note with it: primary human endothelial cells (HUVEC); actives raise or lower the signal. The procedure, abridged: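 Using human vascular primary endothelium, researchers measured MCP-1 by ELISA 24 h after treatment, with DMSO serving as negative control for bidirectional fitting.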

Read-out in assay [6]: Monocyte Chemoattractant Protein-1 (MCP1), CCL2 (gene 6347)
Nature of the assay: BSK_4H_MCP1: BioMAP Diversity Plus: 4H Assay for Monocyte Chemoattractant Protein-1 (MCP1) Biomarker Activity (AID 2283018). The note with it: primary human endothelial cells (HUVEC); actives raise or lower the signal. The method in brief:
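ELISA of MCP-1 (CCL2) 24 h after chemical dosing of HUVEC in the BioMAP 4H system. Gain or loss versus DMSO fitted; parallel SRB staining (560 nm) tracked overt cytotoxicity.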

Read-out in assay [7]: Human Leukocyte Antigen - DR isotype (HLADR), HLA-DRA (gene 3122)
Nature of the assay: BSK_3C_HLADR: BioMAP Diversity Plus: 3C Assay for Human Leukocyte Antigen - DR isotype (HLADR) Biomarker Activity (AID 2283019). To be noted: primary human endothelial cells (HUVEC); actives raise or lower the signal. The procedure, abridged:
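Compound added to primary HUVEC cultures, 24 h incubation, then HLA-DR determined by ELISA; endpoint derived by bidirectional fitting relative to DMSO negative control.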

Read-out in assay [8]: Interleukin-8 (IL8), CXCL8 (gene 3576)
Nature of the assay: BSK_3C_IL8: BioMAP Diversity Plus: 3C Assay for Interleukin-8 (IL8) Biomarker Activity (AID 2283020). The note with it: primary human endothelial cells (HUVEC); actives raise or lower the signal. The method in brief: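 IL-8 was measured by ELISA in HUVEC cultures 24 h after chemical dosing, with gain or loss of signal fitted relative to DMSO. Parallel SRB total-protein staining tracked overt cytotoxicity.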

Read-out in assay [9]: Monokine induced gamma interferon (MIG), CXCL9 (gene 4283)
The assay is described as follows: BSK_3C_MIG: BioMAP Diversity Plus: 3C Assay for Monokine induced gamma interferon (MIG) Biomarker Activity (AID 2283021). The note with it: primary human endothelial cells (HUVEC); actives raise or lower the signal. The method in brief: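 ELISA measurement of MIG in human umbilical vein endothelial cells 24 h after treatment. Cytotoxicity tracked by SRB staining in parallel cultures; gain or loss of signal fitted relative to DMSO.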

The target in assay [10] is human Vitamin D Receptor (VDR), VDR (gene 7421) (UniProt P11473). Nature of the assay: ATG_VDR_TRANS: Attagene TRANS-FACTORIAL HepG2 Assay for human Vitamin D Receptor (VDR) (AID 2283022; active = hit-call score of the fitted dose curve at least 0.9, where 1 is the maximum). The procedure, abridged:
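Multiplexed TRANS reporter in HepG2; 24 h treatment; reporter mRNA by RT-PCR plus capillary electrophoresis; upregulation scored relative to DMSO.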

Assay [11] can be described thus: BSK_3C_SRB: Viability Assessment in the BioMAP Diversity Plus: 3C Assay (AID 2283023).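 Note: cells read 24 h after compound dosing; fitted both ways against DMSO so a hit may be signal rise or drop.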 To be noted: primary human endothelial cells (HUVEC). The procedure, abridged: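 Overt cytotoxicity is gauged in parallel confluent HUVEC cultures by SRB total-protein staining at the time of biomarker measurement, 24 h after dosing. Gain or loss of signal is fitted versus DMSO.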

Read-out in assay [12]: Matrix Metallopeptidase 1 (MMP1), MMP1 (gene 4312)
The assay is described as follows: BSK_BE3C_MMP1: BioMAP Diversity Plus: BE3C Assay for Matrix Metallopeptidase 1 (MMP1) Biomarker Activity (AID 2283024). To be noted: primary human bronchial epithelial cells; actives raise or lower the signal. The method in brief: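 ELISA measurement of MMP-1 after 24 h compound exposure of primary human bronchial epithelial cells. Changes in either direction fitted relative to DMSO; parallel SRB staining checked overt cytotoxicity.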

Assay [13] in a line: BSK_3C_Vis: BioMAP Diversity Plus: 3C Assay for Morphology Visualization (AID 2283025).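 Note: fitted both ways so gain or loss versus DMSO counts.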 To be noted: primary human endothelial cells (HUVEC). The method in brief:
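Light-microscopy visualization of HUVEC cultures at 24 h post-treatment, with DMSO as baseline for bidirectional fitting.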

Read-out in assay [14]: Pselectin, SELP (gene 6403)
Nature of the assay: BSK_4H_Pselectin: BioMAP Diversity Plus: 4H Assay for Pselectin Biomarker Activity (AID 2283026). To be noted: primary human endothelial cells (HUVEC); actives raise or lower the signal. The procedure, abridged: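 ELISA of surface P-selectin on HUVEC, 24 h after dosing, with parallel SRB staining (0.1% after 10% TCA fixation, 560 nm) for overt cytotoxicity. Activity fitted in both directions relative to DMSO.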

Assay [15] can be described thus: BSK_4H_SRB: Viability Assessment in the BioMAP Diversity Plus: 4H Assay (AID 2283027).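 Note: cells exposed to compound for 24 h before staining.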 The note with it: primary human endothelial cells (HUVEC). The method in brief: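 HUVEC, 24 h post-dose; 10% TCA fix, 0.1% SRB stain, A560 nm. Total protein = overt cytotoxicity, parallel to biomarker read. Bidirectional fit vs DMSO baseline.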
Assay [16] can be described thus: BSK_BE3C_SRB: Viability Assessment in the BioMAP Diversity Plus: BE3C Assay (AID 2283028). To be noted: primary human bronchial epithelial cells. The method in brief: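 SRB total-protein staining (0.1%, after TCA fixation) of chemically dosed human bronchial epithelial primary cells at 24 h; DMSO serves as the negative control for bidirectional curve fitting.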

Read-out in assay [17]: Urokinase-type plasminogen activator receptor (uPAR), PLAUR (gene 5329)
Nature of the assay: BSK_4H_uPAR: BioMAP Diversity Plus: 4H Assay for Urokinase-type plasminogen activator receptor (uPAR) Biomarker Activity (AID 2283030). To be noted: primary human endothelial cells (HUVEC); actives raise or lower the signal. The procedure, abridged:
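Endpoint derived via bidirectional curve fitting against DMSO baseline; readout was ELISA detection of uPAR on umbilical vein endothelial cells at 24 h post-treatment, with SRB-stained parallel cultures assessing cytotoxicity.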

Read-out in assay [18]: Vascular endothelial growth factor receptor 2 (Homo sapiens) (UniProt P35968)
Nature of the assay: BSK_4H_VEGFRII: BioMAP Diversity Plus: 4H Assay for Vascular endothelial growth factor receptor 2 (VEGFR2) Biomarker Activity (AID 2283031). To be noted: primary human endothelial cells (HUVEC); actives raise or lower the signal. The procedure, abridged:
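In this multiplexed HUVEC system, biomarker ELISA was performed after 24 h chemical exposure. Parallel SRB staining (TCA fixation, 560 nm) tracked cytotoxicity; DMSO served as baseline.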

Read-out in assay [19]: Human Leukocyte Antigen - DR isotype (HLADR), HLA-DRA (gene 3122)
Nature of the assay: BSK_BE3C_HLADR: BioMAP Diversity Plus: BE3C Assay for Human Leukocyte Antigen - DR isotype (HLADR) Biomarker Activity (AID 2283032). The note with it: primary human bronchial epithelial cells; actives raise or lower the signal. The method in brief: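 Cell-surface HLA-DR ELISA readout at 24 h after dosing in the BE3C primary human lung bronchial epithelial system; gain or loss of signal against DMSO, with parallel sulforhodamine B staining of total protein for overt cytotoxicity.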

Read-out in assay [20]: Thrombomodulin, THBD (gene 7056)
Nature of the assay: BSK_3C_Thrombomodulin: BioMAP Diversity Plus: 3C Assay for Thrombomodulin Biomarker Activity (AID 2283029). To be noted: primary human endothelial cells (HUVEC); actives raise or lower the signal. The procedure, abridged:
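ELISA measurement of thrombomodulin on HUVEC surface 24 h after chemical dosing; activity fitted in both directions relative to DMSO vehicle.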

Each structure is given as a SMILES string. “And” between values parts separate entries of the source, which are not always exact repeats. Equal values may be shown once. Results filed as inconclusive are left out. The source holds several records for some structures; these can differ, active in one and inactive in another. The source made the active and inactive calls. Rule for the calls, unless noted: active = hit-call score of the fitted dose curve at least 0.9, where 1 is the maximum; inactive = score below 0.9.

E-selectin (Homo sapiens), sequence (P16581 whole entry, looked up): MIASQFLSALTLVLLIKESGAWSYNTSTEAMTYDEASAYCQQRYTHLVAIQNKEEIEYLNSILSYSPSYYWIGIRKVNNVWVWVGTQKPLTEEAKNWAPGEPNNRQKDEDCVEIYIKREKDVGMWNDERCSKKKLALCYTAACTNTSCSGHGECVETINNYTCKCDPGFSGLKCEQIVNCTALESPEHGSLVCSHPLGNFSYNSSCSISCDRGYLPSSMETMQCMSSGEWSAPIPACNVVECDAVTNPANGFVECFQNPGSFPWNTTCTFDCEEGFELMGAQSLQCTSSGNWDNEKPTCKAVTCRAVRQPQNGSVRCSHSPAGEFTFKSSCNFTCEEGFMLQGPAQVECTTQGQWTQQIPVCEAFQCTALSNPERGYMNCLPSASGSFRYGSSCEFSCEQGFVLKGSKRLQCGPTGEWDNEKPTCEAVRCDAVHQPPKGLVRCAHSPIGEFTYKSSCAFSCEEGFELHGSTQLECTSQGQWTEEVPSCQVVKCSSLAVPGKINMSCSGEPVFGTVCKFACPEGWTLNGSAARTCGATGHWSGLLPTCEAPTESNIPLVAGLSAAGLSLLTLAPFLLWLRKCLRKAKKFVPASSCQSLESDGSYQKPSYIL
human Vitamin D Receptor (VDR), VDR (gene 7421), sequence (P11473 whole entry, looked up): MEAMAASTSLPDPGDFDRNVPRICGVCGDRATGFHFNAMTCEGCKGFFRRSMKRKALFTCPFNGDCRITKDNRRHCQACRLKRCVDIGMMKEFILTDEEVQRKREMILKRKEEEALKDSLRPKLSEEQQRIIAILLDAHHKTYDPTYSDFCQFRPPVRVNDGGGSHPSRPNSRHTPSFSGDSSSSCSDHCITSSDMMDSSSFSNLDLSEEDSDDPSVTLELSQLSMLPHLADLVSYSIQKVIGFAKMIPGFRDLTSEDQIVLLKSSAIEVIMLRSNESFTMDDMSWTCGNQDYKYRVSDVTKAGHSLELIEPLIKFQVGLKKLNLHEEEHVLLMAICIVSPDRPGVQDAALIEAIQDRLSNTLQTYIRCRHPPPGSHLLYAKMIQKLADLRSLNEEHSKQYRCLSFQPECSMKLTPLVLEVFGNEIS
human Retinoid X Receptor beta (RXRb), RXRB (gene 6257), sequence (P28702 whole entry, looked up, the tested form may be a part): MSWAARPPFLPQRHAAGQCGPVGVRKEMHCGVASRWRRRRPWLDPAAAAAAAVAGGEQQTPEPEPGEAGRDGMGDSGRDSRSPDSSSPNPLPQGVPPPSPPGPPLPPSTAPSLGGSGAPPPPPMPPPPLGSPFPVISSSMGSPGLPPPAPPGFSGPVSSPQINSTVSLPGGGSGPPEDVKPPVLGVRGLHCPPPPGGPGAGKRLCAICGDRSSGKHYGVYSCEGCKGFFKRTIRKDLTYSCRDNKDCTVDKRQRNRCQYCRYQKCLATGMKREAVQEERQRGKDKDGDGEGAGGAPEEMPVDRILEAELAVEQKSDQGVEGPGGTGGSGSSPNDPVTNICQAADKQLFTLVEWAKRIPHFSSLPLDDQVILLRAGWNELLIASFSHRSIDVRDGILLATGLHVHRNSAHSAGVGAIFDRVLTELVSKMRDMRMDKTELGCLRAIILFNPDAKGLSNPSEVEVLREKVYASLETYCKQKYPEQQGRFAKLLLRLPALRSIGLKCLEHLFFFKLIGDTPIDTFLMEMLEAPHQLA
human Thyroid Receptor alpha (THRa1), THRA (gene 7067), sequence (P10827 whole entry, looked up, the tested form may be a part): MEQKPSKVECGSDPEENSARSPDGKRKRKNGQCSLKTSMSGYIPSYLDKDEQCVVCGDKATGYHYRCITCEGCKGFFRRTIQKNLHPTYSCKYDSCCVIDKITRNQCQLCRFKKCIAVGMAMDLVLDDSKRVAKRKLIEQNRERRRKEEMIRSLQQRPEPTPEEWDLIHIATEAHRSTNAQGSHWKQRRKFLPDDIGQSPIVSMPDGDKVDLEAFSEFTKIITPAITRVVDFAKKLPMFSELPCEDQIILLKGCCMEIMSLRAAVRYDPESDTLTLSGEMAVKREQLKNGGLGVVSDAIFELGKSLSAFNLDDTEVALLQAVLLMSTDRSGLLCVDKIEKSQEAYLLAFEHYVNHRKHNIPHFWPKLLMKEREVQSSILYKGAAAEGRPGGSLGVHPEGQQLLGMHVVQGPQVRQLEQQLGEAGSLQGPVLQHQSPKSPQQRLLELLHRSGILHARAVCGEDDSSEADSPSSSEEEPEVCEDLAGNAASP

Turning to `C[C@]12CC[C@H](O)CC1=CC[C@@H]1[C@@H]2CC[C@]2(C)C(=O)CC[C@@H]12`, the compound was called inactive in assay [1].
Turning to `CC(C#N)CCC#N` (stereo unspecified), the call in assay [1] and in assay [2] was inactive.
For the compound `CC(C)(c1ccc(OCC2CO2)cc1)c1ccc(OCC2CO2)cc1` (stereo unspecified), the outcome in assay [1] was inactive.
Usually AC50 stands for the midpoint of the concentration-response curve, whichever way the signal moves. On to `O=C(O)C(F)(F)C(F)(F)C(F)(F)C(F)(F)C(F)(F)C(F)(F)F`, for which the AC50 in assay [1] is 51.7 µM (active) and 56.5 µM (active); in assay [8], 13.9 µM (active); in [12], 13.6 µM (active). Besides, the call in [1], in assay [2], in assay [3], in assay [4], in [5] and in assay [6] was inactive. In addition, the outcome in assay [7], in assay [8], in assay [9], in assay [10], in [11] and in [12] was inactive. The outcome in [13], in [14], in assay [15], in assay [16], in [17] and in assay [18] was inactive. Moreover, in assay [19], the result was inactive.
`CC(C)c1ccc(CO)cc1`: the compound was classed as inactive in assay [1], in [2], in assay [3], in [4], in assay [5] and in [6]. In addition, the outcome in [7], in [8], in assay [9], in [10], in [11] and in [12] was inactive. Further, the outcome in [13], in [14], in assay [15], in assay [16], in assay [20] and in assay [17] was inactive. Further, the result in assay [18] and in assay [19] was inactive.
Consider `Cc1ccccc1C(=O)Nc1cccc(OC(C)C)c1`, for which the compound was classed as inactive in assay [1] and in assay [2].
Turning to `CCNc1nc(NC(C)(C)C)nc(SC)n1`, the AC50 in assay [1] is 15.5 µM (active); in assay [7] it was 20 µM (active). The compound was called inactive in assay [2], in assay [3], in [4], in assay [5], in assay [6] and in assay [8]. Also, the outcome in assay [9], in assay [10], in assay [11], in [12], in assay [13] and in assay [14] was inactive. The outcome in assay [15], in [16], in assay [20], in assay [17] and in assay [19] was inactive.
As for `CC12CC1(C)C(=O)N(c1cc(Cl)cc(Cl)c1)C2=O` (stereo unspecified), the compound was called inactive in [1], in assay [2], in [3], in assay [4], in assay [5] and in [6]. Also, the outcome in assay [7], in assay [8], in assay [9], in assay [10], in [11] and in assay [12] was inactive. Besides, the result in assay [13], in assay [14], in assay [15], in [16], in assay [20] and in [17] was inactive. Moreover, the outcome in assay [18] and in [19] was inactive.
Consider `C[C@H]1CCCC(=O)CCC/C=C/c2cc(O)cc(O)c2C(=O)O1`, for which the AC50 in [1] is 9.82 µM (active). Moreover, the outcome in assay [2] was inactive.
Take `Cc1ccc2ccccc2c1C`: the AC50 in assay [1] was 100 µM (active). In addition, the result in assay [2] was inactive.
For `O=c1[nH]c(=O)[nH]c(=O)[nH]1`, the outcome in assay [1], in [2], in [3], in assay [4], in assay [5] and in [6] was inactive. The result in assay [7], in assay [8], in assay [9], in assay [10], in assay [11] and in assay [12] was inactive. The result in assay [13], in [14], in assay [15], in assay [16], in assay [20] and in assay [17] was inactive. In addition, the result in assay [18] and in assay [19] was inactive.
